# Data as given in paper PMC7862700, “An all-to-all approach to the identification of sequence-specific readers for epigenetic DNA modifications on cytosine”.
# Key:
# Test in all cases: DAPPL (digital affinity profiling via proximity ligation, sequencing); 10 mM Tris-HCl pH 7.5, 50 mM NaCl, 1 mM DTT, 4% glycerol, room temperature, 30 min; GST-TFs on glutathione beads, 16-mer random dsDNA library, 0.1% formaldehyde crosslink after washing; high values mean tight binding
# Conditions in all cases: protein: recombinant; tags: N-terminal GST; dsDNA, one strand shown
# FLI1 = target: T1, FLI1 (Homo sapiens, UniProt Q01543 1-452)
# T1 sequence: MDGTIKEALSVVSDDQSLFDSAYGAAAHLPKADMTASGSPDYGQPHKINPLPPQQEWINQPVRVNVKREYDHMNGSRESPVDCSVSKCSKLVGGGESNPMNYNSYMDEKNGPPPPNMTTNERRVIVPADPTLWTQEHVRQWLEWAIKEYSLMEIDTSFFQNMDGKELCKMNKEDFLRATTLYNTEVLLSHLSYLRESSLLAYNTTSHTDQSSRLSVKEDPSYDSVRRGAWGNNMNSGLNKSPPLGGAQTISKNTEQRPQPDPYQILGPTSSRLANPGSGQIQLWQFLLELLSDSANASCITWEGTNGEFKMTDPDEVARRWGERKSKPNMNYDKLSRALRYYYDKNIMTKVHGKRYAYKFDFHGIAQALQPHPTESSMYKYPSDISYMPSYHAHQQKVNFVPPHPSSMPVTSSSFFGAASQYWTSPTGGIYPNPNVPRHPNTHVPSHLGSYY
# Summary of the method: (§1)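 Binding signal is defined as a hexamer's read frequency for one factor over its frequency for the tag-only sample. To obtain reads, GST-fused human transcription factors were expressed in yeast, captured on glutathione beads, barcoded with DNA and pooled with that sample. Pools met 200 nmole of a 16-mer random double-stranded DNA library in Tris/NaCl/DTT/glycerol buffer for 30 min at room temperature before washing, 0.1% formaldehyde crosslinking, proximity ligation (BsaI/T4 ligase, 1 h, 37 °C), PCR and Illumina NextSeq500 sequencing.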
# GABPA = target: T2, GABPA (Homo sapiens, UniProt Q06546 1-454)
# T2 sequence: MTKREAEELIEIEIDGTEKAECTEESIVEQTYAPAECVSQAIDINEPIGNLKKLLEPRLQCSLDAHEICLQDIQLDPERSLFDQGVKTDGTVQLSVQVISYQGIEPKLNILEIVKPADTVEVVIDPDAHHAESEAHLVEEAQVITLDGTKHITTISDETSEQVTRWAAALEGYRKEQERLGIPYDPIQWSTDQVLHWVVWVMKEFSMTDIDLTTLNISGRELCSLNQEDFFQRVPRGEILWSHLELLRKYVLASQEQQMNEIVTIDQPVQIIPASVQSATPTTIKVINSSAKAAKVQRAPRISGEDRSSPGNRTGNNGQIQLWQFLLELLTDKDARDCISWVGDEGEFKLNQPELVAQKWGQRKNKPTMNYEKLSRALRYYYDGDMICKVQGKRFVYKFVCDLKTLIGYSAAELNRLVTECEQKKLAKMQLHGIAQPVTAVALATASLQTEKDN
# Summary of the method: as §1
# ERG = target: T3, ERG (Homo sapiens, UniProt P11308 1-479)
# T3 sequence: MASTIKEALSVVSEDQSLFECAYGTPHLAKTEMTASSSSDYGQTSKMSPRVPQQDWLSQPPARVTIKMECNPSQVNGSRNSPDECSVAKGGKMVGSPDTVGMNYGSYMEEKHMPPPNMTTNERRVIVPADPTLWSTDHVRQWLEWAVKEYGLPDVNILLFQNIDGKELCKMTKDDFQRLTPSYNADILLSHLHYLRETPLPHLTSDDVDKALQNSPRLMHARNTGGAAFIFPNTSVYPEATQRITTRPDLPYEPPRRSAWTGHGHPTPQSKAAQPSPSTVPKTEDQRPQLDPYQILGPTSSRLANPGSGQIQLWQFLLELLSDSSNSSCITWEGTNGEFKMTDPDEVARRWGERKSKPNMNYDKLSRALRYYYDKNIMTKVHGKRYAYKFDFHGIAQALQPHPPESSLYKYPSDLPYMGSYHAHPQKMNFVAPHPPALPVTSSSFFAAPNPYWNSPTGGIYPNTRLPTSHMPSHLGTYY
# Summary of the method: as §1
# ELF1 = ELF1 (Homo sapiens, UniProt P32519 1-619)
# Sequence of ELF1 (P32519 whole entry): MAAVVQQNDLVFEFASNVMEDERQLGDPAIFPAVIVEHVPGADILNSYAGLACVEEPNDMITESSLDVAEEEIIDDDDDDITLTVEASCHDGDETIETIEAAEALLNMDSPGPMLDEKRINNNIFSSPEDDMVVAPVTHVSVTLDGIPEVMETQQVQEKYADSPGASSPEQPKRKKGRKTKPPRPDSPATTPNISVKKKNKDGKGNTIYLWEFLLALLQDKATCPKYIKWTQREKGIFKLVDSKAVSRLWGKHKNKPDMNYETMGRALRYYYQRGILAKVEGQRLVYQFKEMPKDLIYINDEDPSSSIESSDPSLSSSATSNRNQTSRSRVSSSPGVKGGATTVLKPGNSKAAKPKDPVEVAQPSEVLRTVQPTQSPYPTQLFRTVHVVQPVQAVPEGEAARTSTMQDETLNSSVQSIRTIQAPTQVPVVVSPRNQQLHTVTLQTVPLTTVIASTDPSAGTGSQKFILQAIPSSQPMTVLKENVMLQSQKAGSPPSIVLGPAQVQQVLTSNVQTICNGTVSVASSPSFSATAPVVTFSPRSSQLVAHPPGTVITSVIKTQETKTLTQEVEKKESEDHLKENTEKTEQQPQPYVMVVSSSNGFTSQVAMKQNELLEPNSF
# Summary of the method: as §1
# EHF = target: T4, EHF (Homo sapiens, UniProt Q9NZC4 1-300)
# T4 sequence: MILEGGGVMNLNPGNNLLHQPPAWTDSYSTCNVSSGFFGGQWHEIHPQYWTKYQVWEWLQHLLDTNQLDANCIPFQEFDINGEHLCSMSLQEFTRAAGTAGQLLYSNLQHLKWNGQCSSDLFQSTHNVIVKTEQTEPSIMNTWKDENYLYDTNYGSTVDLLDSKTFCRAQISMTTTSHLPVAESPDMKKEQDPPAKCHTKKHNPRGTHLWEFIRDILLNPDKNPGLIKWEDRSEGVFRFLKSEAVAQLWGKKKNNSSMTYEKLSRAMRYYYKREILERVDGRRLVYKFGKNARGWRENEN
# Summary of the method: as §1
# SPI1 = SPI1 (Homo sapiens, UniProt P17947 1-270)
# Summary of the method: as §1
# ELK3 = target: T5, ELK3 (Homo sapiens, UniProt P41970 1-407)
# T5 sequence: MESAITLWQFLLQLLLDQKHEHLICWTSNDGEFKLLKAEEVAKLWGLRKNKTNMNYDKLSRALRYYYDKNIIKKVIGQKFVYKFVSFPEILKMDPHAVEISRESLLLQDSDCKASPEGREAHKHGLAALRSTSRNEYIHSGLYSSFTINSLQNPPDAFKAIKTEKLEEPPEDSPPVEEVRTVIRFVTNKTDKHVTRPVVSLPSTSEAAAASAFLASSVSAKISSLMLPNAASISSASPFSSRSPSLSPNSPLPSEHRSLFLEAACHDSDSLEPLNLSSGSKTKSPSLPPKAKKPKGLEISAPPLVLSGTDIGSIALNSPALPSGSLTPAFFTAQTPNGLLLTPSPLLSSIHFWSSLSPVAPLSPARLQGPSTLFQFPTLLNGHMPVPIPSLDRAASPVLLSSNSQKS
# Summary of the method: as §1
# ETV5 = ETV5 (Homo sapiens, UniProt P41161 1-510)
# Sequence of ETV5 (P41161 whole entry): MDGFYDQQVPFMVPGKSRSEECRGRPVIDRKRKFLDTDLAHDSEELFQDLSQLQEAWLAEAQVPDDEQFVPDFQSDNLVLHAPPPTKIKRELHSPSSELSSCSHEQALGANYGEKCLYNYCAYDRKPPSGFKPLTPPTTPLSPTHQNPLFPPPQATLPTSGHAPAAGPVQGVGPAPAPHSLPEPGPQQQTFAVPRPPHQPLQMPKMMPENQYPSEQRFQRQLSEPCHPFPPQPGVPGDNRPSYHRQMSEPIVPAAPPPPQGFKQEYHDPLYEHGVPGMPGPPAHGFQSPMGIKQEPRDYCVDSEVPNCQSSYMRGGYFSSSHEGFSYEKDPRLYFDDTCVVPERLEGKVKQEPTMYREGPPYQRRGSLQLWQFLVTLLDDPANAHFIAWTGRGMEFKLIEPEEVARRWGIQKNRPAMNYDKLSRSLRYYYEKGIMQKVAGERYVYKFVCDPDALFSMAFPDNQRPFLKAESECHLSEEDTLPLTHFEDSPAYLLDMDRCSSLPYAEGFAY
# Summary of the method: as §1
# SPIC = target: T6, SPIC (Homo sapiens, UniProt Q8N5J4 1-248)
# T6 sequence: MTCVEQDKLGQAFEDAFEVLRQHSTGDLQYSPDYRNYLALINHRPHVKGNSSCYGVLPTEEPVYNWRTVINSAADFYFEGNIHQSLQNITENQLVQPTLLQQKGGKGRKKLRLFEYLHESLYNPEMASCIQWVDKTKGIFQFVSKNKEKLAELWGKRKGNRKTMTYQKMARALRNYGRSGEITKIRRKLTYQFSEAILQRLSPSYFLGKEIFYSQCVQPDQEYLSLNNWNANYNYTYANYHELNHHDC
# Summary of the method: as §1
# ELF4 = ELF4 (Homo sapiens, UniProt Q99607 1-663)
# Sequence of ELF4 (Q99607 whole entry): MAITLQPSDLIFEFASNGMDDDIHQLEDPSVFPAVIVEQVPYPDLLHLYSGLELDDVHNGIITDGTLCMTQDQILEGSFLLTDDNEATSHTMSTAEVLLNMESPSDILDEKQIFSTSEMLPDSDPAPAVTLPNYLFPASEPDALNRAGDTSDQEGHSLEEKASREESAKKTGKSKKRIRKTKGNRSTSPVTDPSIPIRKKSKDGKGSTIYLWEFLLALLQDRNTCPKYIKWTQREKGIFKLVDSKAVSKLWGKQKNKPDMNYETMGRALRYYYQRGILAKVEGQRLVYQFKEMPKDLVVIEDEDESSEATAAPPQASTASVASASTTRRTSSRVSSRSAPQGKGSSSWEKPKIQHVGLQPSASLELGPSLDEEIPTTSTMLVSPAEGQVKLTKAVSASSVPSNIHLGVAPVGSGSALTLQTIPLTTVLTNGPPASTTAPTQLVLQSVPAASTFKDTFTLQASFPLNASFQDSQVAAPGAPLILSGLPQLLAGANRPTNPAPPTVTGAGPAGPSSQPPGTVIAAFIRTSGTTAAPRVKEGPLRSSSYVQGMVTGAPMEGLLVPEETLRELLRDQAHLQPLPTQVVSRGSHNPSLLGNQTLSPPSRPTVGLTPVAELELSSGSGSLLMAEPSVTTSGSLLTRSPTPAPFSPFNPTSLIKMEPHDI
# Summary of the method: as §1
# ETV1 = ETV1 (Homo sapiens, UniProt P50549 1-477)
# Sequence of ETV1 (P50549 whole entry): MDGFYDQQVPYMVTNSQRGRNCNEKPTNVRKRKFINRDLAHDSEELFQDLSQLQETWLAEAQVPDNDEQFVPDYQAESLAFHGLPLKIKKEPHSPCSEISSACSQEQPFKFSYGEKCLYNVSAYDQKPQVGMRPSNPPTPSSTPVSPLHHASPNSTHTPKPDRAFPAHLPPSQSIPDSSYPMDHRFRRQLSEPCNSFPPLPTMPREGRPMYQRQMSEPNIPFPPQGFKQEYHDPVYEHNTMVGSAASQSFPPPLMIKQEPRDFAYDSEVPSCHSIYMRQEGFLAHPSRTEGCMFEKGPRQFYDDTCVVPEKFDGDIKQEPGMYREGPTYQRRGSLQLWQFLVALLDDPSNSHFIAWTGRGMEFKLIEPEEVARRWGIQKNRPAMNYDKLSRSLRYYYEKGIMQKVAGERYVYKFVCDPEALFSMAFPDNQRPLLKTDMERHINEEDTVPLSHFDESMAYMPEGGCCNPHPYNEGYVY
# Summary of the method: as §1
# ERF = target: T7, ERF (Homo sapiens, UniProt P50548 1-548)
# T7 sequence: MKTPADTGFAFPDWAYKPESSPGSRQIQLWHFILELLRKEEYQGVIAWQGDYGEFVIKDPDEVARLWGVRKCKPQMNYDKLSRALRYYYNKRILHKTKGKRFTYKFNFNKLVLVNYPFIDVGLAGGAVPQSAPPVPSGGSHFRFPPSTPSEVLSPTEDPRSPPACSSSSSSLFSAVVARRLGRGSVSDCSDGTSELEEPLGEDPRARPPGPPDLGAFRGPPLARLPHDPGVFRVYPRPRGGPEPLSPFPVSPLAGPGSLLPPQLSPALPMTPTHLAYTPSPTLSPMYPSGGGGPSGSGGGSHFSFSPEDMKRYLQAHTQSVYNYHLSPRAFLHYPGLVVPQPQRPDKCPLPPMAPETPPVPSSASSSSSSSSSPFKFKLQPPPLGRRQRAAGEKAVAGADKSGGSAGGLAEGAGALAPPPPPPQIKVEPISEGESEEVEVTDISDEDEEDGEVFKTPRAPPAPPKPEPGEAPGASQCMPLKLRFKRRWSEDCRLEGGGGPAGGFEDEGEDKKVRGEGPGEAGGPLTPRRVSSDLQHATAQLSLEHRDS
# Summary of the method: as §1
# ETV3L = target: T8, ETV3L (Homo sapiens, UniProt Q6ZN32 1-361)
# T8 sequence: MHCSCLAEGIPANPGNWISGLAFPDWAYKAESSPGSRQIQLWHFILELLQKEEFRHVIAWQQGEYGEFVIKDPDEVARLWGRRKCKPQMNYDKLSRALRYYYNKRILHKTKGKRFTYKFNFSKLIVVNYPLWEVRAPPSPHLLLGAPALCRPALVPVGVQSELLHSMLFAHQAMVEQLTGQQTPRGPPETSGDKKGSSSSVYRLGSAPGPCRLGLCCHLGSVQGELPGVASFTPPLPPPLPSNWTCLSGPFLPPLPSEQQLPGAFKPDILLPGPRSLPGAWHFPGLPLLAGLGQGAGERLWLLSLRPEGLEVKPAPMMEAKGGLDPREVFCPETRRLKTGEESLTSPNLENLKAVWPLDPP
# Summary of the method: as §1
# ETS2 = target: T9, ETS2 (Homo sapiens, UniProt P15036 1-469)
# T9 sequence: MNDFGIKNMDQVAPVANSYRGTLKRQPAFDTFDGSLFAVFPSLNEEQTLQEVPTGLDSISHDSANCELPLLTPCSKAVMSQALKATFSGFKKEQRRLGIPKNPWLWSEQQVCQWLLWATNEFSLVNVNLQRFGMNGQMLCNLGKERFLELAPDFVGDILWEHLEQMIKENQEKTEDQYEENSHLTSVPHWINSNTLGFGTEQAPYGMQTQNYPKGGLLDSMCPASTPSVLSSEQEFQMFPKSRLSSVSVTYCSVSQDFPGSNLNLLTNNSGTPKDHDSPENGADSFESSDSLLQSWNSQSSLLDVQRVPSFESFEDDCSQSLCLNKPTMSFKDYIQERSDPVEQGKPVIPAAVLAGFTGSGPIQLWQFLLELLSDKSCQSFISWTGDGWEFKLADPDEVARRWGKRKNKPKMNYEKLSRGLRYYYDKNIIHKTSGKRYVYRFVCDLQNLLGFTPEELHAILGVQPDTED
# Summary of the method: as §1
# SPDEF = target: T10, SPDEF (Homo sapiens, UniProt O95238 1-335)
# T10 sequence: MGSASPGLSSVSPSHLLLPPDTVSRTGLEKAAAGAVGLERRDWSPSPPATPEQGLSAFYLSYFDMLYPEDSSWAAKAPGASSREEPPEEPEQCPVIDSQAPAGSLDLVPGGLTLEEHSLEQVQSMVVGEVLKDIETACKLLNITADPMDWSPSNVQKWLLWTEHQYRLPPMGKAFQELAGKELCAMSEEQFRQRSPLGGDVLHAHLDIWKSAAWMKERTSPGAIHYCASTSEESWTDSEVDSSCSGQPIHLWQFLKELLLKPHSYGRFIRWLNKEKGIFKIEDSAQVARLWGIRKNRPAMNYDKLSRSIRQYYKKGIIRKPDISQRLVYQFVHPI
# Summary of the method: as §1
# ETV3 = target: T11, ETV3 (Homo sapiens, UniProt P41162-2 1-143)
# T11 sequence: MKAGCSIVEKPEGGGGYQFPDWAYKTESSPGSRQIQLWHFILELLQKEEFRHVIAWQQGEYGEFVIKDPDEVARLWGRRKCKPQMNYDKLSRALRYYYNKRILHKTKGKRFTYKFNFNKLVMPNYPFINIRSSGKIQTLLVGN
# Summary of the method: as §1
# ETV6 = ETV6 (Homo sapiens, UniProt P41212 1-452)
# Sequence of ETV6 (P41212 whole entry): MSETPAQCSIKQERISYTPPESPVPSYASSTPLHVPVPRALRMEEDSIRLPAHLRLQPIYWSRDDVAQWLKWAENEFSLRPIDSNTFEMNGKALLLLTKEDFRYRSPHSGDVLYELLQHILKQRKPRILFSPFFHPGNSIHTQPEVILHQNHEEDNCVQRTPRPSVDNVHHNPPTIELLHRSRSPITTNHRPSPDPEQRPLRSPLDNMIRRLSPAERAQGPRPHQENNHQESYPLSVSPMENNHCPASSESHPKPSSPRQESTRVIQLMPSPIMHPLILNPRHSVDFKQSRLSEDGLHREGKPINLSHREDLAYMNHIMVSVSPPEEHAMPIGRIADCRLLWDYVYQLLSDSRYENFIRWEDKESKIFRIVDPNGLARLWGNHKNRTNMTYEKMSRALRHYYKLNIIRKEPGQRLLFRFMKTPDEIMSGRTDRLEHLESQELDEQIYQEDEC
# Summary of the method: as §1
sequence,measurement,setting,value
GTTACG,binding signal,FLI1,"1.08 fold enrichment (6-mer frequency, TF over GST control)"
same,binding signal,GABPA,"1.01 fold enrichment (6-mer frequency, TF over GST control)"
same,binding signal,ERG,"1.01 fold enrichment (6-mer frequency, TF over GST control)"
same,binding signal,ELF1,"1.07 fold enrichment (6-mer frequency, TF over GST control)"
same,binding signal,EHF,"1.03 fold enrichment (6-mer frequency, TF over GST control)"
same,binding signal,SPI1,"1.01 fold enrichment (6-mer frequency, TF over GST control)"
same,binding signal,ELK3,"1.01 fold enrichment (6-mer frequency, TF over GST control)"
same,binding signal,ETV5,"1.03 fold enrichment (6-mer frequency, TF over GST control)"
same,binding signal,SPIC,"1.05 fold enrichment (6-mer frequency, TF over GST control)"
same,binding signal,ELF4,"1.02 fold enrichment (6-mer frequency, TF over GST control)"
same,binding signal,ETV1,"1.07 fold enrichment (6-mer frequency, TF over GST control)"
same,binding signal,ERF,"1.06 fold enrichment (6-mer frequency, TF over GST control)"
same,binding signal,ETV3L,"1.14 fold enrichment (6-mer frequency, TF over GST control)"
same,binding signal,ETS2,"1.06 fold enrichment (6-mer frequency, TF over GST control)"
same,binding signal,SPDEF,"1.04 fold enrichment (6-mer frequency, TF over GST control)"
same,binding signal,ETV3,"1.04 fold enrichment (6-mer frequency, TF over GST control)"
same,binding signal,ETV6,"1.09 fold enrichment (6-mer frequency, TF over GST control)"
